Measurements published in PubChem BioAssay AID977607 (Broad Institute, 2014).
Screen size: about 1,500 compounds; about 460 (31%) were called active. Not shown: some 1% with an inconclusive outcome.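 Rule for the calls: active = curve reaches 40% activation over neutral controls at an AC40 no higher than the top valid tested concentration; inconclusive = no clear call, values can overlap the other calls; inactive = signal moving opposite to the expected increase, and the rest.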 The list is a sample of the results. Measured potencies and affinities stand elsewhere.

Assay: activators of glucose-dependent insulin secretion, dose response, cell-based, INS-1E, Gaussia luciferase, luminescence, cherry-pick, set 2 (AID 977607);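 note: 0% = median of the plate neutral control wells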
Settings: INS-1E GLuc insulin secretion reporter, 2-3 h, active compounds read high; at 35 µM, 100% = signal doubled over neutral wells unless noted

Max activation, inactive:
COc1cc(OC)c2c(-c3ccccc3)cc(C3CCCCC3)nc2c1 -18.2% [at 0.046 µM, 100% = signal doubled over neutral wells]
Cc1cccc(C)c1NC(=O)C1c2ccccc2OCC(=O)N1CCCN1CCOCC1 (stereo not drawn) -19% [at 3.8 µM, 100% = signal doubled over neutral wells]
CCOc1ccc(Nc2oc(-c3cccc(Cl)c3)nc2C#N)cc1 -13.2% [at 0.135 µM, 100% = signal doubled over neutral wells]
Cc1ccc(-c2nc(C#N)c(NCC3CCCO3)o2)cc1 (stereo not drawn) -16.4% [at 0.135 µM, 100% = signal doubled over neutral wells]
CCCCC(=O)Nc1ccc(C(=O)NNC(=O)c2ccc(C)c(Br)c2)cc1 -20.4% [at 3.8 µM, 100% = signal doubled over neutral wells]
CC1CCC(C(C)C)C(OCC(O)CNC(C)c2ccccc2)C1 (stereo not drawn) 35.2%
COc1ccc2c(c1)C(C)(Cc1ccc(C(=O)c3ccccc3)cc1)C(=O)N2 (stereo not drawn) -33.7%
Cc1ccsc1/C=N/n1c(-c2ccncc2)n[nH]c1=S 18.6%
Cc1ccccc1-c1n[nH]c(=S)n1/N=C/c1c(C)nn(-c2ccccc2)c1C -18% [at 0.0016 µM, 100% = signal doubled over neutral wells]
CC(C(=O)Nc1ccc2[nH]c(=O)[nH]c2c1)N1CCN(Cc2ccc3c(c2)OCO3)CC1 (stereo not drawn) -27.3% [at 11 µM, 100% = signal doubled over neutral wells]
O=C1NC(=O)C2(CCCCC2C2CCCCC2)N1 (stereo not drawn) 32.9% [at 0.135 µM, 100% = signal doubled over neutral wells]
Cc1ccc(S(=O)(=O)N(C)c2nc3ccccc3n3c(C(C)C)nnc23)cc1 -16.3% [at 0.42 µM, 100% = signal doubled over neutral wells]
Cc1ccc(C(=O)Nc2cccc(C(=O)N/N=C/c3ccc(F)cc3)c2)cc1 -21.7% [at 0.046 µM, 100% = signal doubled over neutral wells]
O=C(O)COc1ccccc1-c1ccccc1 -20.7% [at 3.8 µM, 100% = signal doubled over neutral wells]
CCCCCCC1CCC(C(=O)Nn2c(C)nc3ccccc3c2=O)CC1 (stereo not drawn) 26.8% [at 0.015 µM, 100% = signal doubled over neutral wells]
COc1ccccc1NS(=O)(=O)c1cccc(C(=O)N/N=C/c2c(C)nn(-c3ccccc3)c2N2CCCC2)c1 -50.5%
Cc1nn(-c2ccccc2)c(N2CCCC2)c1/C=N/O -12.4% [at 0.046 µM, 100% = signal doubled over neutral wells]
CC(C)NC(=O)OC[C@H]1O[C@H](C#Cc2ccc(C(C)(C)C)cc2)C=C[C@H]1O 54.1%
CC(C)NC(=O)C1(C)CN(S(C)(=O)=O)CC(=O)N1CCCN1CCOCC1 (stereo not drawn) -19.6% [at 0.015 µM, 100% = signal doubled over neutral wells]
O=C(O)c1ccc(-n2nnnc2SCc2cccc(Br)c2)cc1 -16.4% [at 0.135 µM, 100% = signal doubled over neutral wells]
O=C(O)c1ccc(-n2nnnc2SCc2ccccc2Br)cc1 24.2%
O=C(Nc1ccc(F)cc1)C1COc2ccccc2O1 (stereo not drawn) -26.7%
Cc1ccc(CS(=O)Cc2ccc(C(=O)NCc3ccccc3)o2)cc1 (stereo not drawn) 8.81% [at 1.2 µM, 100% = signal doubled over neutral wells]
Clc1ccc(OCCn2ccnc2)c(Cl)c1 53.2%
COc1ccc(/C=C/c2noc(-c3ccccc3OC(C)=O)n2)cc1 -25.1%
O=C(COc1cccc2c1CCNC2=O)NC1CCCCC1 -23.7% [at 1.2 µM, 100% = signal doubled over neutral wells]
CCCCOc1ccc(C2=NNC(=O)CC2)cc1 -15.4% [at 3.8 µM, 100% = signal doubled over neutral wells]
COCCNc1nc(N2CCCCC2)c2cnn(C)c2n1 -16.6% [at 0.42 µM, 100% = signal doubled over neutral wells]
Cc1c(P(=S)(c2ccccc2)c2ccccc2)[n+]2ccccc2n1C/C=C/c1ccccc1 -32.8%
O=C(Nc1ccc(C(=O)N2CCCC2)cc1)c1cccc(C(F)(F)F)c1 -13% [at 0.015 µM, 100% = signal doubled over neutral wells]
O=c1[nH]c2ccccc2nc1-c1nnnn1C1CCCC1 -11.7%
COc1ccc(-c2nc(N)ncc2-c2ccc(OC)c(OC)c2)c(O)c1 -26.8% [at 0.046 µM, 100% = signal doubled over neutral wells]
COc1ccc(CN2CCOC2=O)cc1OC -24.4% [at 0.046 µM, 100% = signal doubled over neutral wells]
COc1ccc(CNC(=O)CCn2c(=O)oc3ccccc32)c(OC)c1 -18.2% [at 3.8 µM, 100% = signal doubled over neutral wells]
O=C([C@H]1O[C@@H](n2ccc(=O)[nH]c2=O)[C@H](O)[C@@H]1O)N1CCN(c2ccc(Cl)cn2)CC1 -17.9% [at 1.2 µM, 100% = signal doubled over neutral wells]
CS(=O)(=O)N1CCCCC1c1cc(C(=O)Nc2cccc(C#N)c2)no1 (stereo not drawn) -20.8% [at 0.135 µM, 100% = signal doubled over neutral wells]
COc1ccc(C2=NOC(C(=O)Nc3cccnc3)C2)cc1OC (stereo not drawn) 36.7% [at 11 µM, 100% = signal doubled over neutral wells]
COc1ccc(-c2noc(CCC(=O)Nc3cccnc3)n2)cc1OC 10.9%
CCC(CC)NC(=O)c1ccccc1Oc1ccccc1 -14.5% [at 0.046 µM, 100% = signal doubled over neutral wells]
CC(=O)c1ccc2c(c1)N(Cc1ccccc1)C(=O)C(C)S2 (stereo not drawn) -15.7% [at 3.8 µM, 100% = signal doubled over neutral wells]
CC(C)(C)c1ccc(C#C[C@@H]2C=C[C@H]3OC(=O)CC/C=C/CCC(=O)OC[C@H]3O2)cc1 -35.6% [at 3.8 µM, 100% = signal doubled over neutral wells]
CCOC(=O)C1=C(COC(=O)c2cccs2)NC(=O)NC1C (stereo not drawn) 39.2% [at 11 µM, 100% = signal doubled over neutral wells]
CCOc1cc(NC(=O)c2ccco2)c(OCC)cc1NC(=O)c1cc(OC)c(OC)c(OC)c1 33.6%
COc1ccc(-c2c(NC(=O)c3ccco3)oc3ccc(Cl)cc3c2=O)cc1 -15.5% [at 0.42 µM, 100% = signal doubled over neutral wells]
Cc1ccnc(NC(=O)CNC(=O)c2ccco2)c1 -26.8% [at 3.8 µM, 100% = signal doubled over neutral wells]
Cc1c(Cc2ccccc2)sc(NC(=O)c2ccco2)c1C(N)=O -16.3% [at 0.015 µM, 100% = signal doubled over neutral wells]
Cc1ccc(C2(C)NC(=O)N(CC(=O)Nc3ccc(-c4nc5ccc(C)cc5s4)cc3)C2=O)cc1 (stereo not drawn) -34.8%
Cc1ccc2sc(-c3ccc(NC(=O)c4cc(-n5cnnc5)ccc4Cl)cc3)nc2c1 38.9%
CN(C)CCNc1ncnc2oc(-c3ccccc3)c(-c3ccccc3)c12 -17.7% [at 0.0016 µM, 100% = signal doubled over neutral wells]
CCOC(=O)C1CCCN(C(=O)c2ccccc2OC(F)(F)F)CC1 (stereo not drawn) -23.6% [at 0.0016 µM, 100% = signal doubled over neutral wells]
CCOc1cc(/C=N/NC(=O)CCn2nnc3ccccc32)ccc1O 23.5%
CCOc1ccccc1OCCC(=O)NNC(=O)Cn1nc(C)cc1C -16% [at 0.005 µM, 100% = signal doubled over neutral wells]
CCn1nnc(NC(=O)c2sc3ccccc3c2Cl)n1 -17.8% [at 3.8 µM, 100% = signal doubled over neutral wells]
Cc1c(NC(=S)NC(=O)c2sc3ccccc3c2Cl)cccc1C(=O)O -23.7% [at 0.0016 µM, 100% = signal doubled over neutral wells]
CCOc1nc(CC(C)C)c2c(c1C#N)CC(C)(C)OC2 -26.5%
O=C(NN(Cc1ccccc1)Cc1ccccc1)c1ccccc1 23.7% [at 1.2 µM, 100% = signal doubled over neutral wells]
Cn1cc(C(=O)NCC(=O)Nc2ccccc2Br)cn1 -16.7% [at 0.135 µM, 100% = signal doubled over neutral wells]
O=C(c1cc(-c2ccccc2)nc2ccccc12)N1CCCC1 -13.5% [at 11 µM, 100% = signal doubled over neutral wells]
